# Assay results reported in paper PMC7862700, “An all-to-all approach to the identification of sequence-specific readers for epigenetic DNA modifications on cytosine”.
# What was measured:
# Assay in all cases: DAPPL (digital affinity profiling via proximity ligation, sequencing); 10 mM Tris-HCl pH 7.5, 50 mM NaCl, 1 mM DTT, 4% glycerol, room temperature, 30 min; GST-TFs on glutathione beads, 16-mer random dsDNA library, 0.1% formaldehyde crosslink after washing; high values mean tight binding
# Conditions in all cases: protein: recombinant; tags: N-terminal GST; dsDNA, one strand shown
# FLI1 = target: T1, FLI1 (Homo sapiens, UniProt Q01543 1-452)
# T1 sequence: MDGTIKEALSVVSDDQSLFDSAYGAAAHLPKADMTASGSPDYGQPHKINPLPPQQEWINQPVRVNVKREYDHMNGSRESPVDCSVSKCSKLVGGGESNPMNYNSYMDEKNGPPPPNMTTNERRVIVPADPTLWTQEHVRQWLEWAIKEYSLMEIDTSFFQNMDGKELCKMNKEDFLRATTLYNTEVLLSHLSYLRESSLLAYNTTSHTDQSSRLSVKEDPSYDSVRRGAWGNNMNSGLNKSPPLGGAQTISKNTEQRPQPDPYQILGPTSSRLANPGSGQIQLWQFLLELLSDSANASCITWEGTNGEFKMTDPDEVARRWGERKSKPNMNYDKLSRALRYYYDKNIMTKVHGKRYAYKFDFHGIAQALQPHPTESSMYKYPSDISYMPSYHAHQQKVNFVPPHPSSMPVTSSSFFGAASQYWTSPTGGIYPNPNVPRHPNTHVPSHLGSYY
# How it was run: (§1)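 The binding signal reported is, for every hexamer, its read frequency for a factor over its read frequency for the tag-only sample. Reads came from pools of yeast-expressed, GST-fused human transcription factors on glutathione beads, barcoded with DNA and mixed with that sample, which were incubated with 200 nmole of a random double-stranded 16-mer DNA library in Tris/NaCl/DTT/glycerol buffer at room temperature for 30 min. After washing, the pools were crosslinked with 0.1% formaldehyde, proximity-ligated with BsaI/T4 ligase for 1 h at 37 °C, PCR-amplified and sequenced on an Illumina NextSeq500.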
# ELK1 = target: T2, ELK1 (Homo sapiens, UniProt P19419 1-428)
# T2 sequence: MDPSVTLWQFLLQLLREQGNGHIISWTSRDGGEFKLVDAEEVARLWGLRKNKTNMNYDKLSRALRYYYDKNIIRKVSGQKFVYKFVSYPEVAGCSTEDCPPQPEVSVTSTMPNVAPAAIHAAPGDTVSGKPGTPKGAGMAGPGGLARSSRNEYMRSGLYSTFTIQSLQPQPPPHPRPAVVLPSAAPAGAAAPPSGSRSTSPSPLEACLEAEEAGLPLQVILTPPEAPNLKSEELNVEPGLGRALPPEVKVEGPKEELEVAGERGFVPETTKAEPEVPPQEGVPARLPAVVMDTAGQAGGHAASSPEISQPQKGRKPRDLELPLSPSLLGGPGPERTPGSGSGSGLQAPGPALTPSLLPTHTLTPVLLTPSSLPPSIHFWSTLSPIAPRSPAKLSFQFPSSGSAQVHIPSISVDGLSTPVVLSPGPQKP
# How it was run: as §1
# GABPA = target: T3, GABPA (Homo sapiens, UniProt Q06546 1-454)
# T3 sequence: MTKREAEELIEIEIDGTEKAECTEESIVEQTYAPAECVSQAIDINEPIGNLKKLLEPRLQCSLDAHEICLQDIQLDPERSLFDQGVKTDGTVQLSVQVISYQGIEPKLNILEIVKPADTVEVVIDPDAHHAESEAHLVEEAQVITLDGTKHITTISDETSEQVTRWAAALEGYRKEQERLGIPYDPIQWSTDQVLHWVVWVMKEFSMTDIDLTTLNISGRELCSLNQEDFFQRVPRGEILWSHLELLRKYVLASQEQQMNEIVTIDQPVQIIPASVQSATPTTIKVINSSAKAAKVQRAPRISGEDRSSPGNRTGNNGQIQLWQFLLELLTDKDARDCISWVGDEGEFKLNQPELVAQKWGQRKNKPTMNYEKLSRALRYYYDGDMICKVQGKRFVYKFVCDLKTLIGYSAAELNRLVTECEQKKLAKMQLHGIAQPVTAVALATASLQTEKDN
# How it was run: as §1
# ERG = target: T4, ERG (Homo sapiens, UniProt P11308 1-479)
# T4 sequence: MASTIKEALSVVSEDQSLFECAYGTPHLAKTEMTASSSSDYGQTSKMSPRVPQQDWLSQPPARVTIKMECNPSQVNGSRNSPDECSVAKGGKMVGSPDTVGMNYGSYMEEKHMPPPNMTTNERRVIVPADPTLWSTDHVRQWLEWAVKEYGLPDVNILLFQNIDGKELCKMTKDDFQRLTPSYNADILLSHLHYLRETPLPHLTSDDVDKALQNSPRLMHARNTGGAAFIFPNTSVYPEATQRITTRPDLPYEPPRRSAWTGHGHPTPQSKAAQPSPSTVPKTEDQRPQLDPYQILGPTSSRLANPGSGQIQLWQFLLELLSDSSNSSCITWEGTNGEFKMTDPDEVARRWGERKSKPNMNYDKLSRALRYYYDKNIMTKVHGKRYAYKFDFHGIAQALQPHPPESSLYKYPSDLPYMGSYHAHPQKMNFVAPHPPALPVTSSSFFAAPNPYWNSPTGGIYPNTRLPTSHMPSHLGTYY
# How it was run: as §1
# ELF1 = ELF1 (Homo sapiens, UniProt P32519 1-619)
# ELF1, sequence (P32519 whole entry): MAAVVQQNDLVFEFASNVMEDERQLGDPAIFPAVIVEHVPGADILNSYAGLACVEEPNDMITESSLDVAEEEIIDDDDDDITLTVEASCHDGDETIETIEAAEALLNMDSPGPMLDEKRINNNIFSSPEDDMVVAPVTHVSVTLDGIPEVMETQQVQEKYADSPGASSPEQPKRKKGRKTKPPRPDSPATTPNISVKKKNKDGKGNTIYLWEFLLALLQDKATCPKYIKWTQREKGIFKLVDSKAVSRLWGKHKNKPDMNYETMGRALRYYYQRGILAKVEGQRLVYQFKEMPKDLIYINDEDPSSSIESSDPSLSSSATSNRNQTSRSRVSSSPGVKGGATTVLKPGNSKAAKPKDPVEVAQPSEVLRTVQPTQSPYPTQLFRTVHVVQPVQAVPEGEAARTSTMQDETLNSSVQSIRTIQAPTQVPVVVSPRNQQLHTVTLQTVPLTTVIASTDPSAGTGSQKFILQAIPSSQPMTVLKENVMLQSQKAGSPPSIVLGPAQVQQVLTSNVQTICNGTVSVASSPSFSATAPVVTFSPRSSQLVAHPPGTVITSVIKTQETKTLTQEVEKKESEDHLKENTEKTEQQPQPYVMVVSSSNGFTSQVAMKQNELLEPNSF
# How it was run: as §1
# EHF = target: T5, EHF (Homo sapiens, UniProt Q9NZC4 1-300)
# T5 sequence: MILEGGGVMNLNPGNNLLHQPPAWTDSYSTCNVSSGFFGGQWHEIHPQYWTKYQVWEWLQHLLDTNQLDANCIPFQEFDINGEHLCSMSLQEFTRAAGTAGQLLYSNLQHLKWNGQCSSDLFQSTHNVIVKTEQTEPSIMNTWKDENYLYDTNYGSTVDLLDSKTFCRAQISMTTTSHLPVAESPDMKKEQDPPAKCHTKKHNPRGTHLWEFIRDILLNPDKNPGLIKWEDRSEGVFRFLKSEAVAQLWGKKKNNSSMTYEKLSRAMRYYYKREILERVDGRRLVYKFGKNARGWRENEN
# How it was run: as §1
# SPI1 = SPI1 (Homo sapiens, UniProt P17947 1-270)
# How it was run: as §1
# SPIB = SPIB (Homo sapiens, UniProt Q01892 1-262)
# SPIB, sequence (Q01892 whole entry): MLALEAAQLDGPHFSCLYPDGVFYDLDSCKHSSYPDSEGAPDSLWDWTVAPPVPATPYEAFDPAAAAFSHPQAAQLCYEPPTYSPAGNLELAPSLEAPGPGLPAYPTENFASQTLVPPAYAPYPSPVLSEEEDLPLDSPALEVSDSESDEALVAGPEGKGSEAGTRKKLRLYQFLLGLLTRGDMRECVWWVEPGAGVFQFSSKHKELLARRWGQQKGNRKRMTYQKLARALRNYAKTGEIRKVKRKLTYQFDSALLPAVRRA
# How it was run: as §1
# ELK3 = target: T6, ELK3 (Homo sapiens, UniProt P41970 1-407)
# T6 sequence: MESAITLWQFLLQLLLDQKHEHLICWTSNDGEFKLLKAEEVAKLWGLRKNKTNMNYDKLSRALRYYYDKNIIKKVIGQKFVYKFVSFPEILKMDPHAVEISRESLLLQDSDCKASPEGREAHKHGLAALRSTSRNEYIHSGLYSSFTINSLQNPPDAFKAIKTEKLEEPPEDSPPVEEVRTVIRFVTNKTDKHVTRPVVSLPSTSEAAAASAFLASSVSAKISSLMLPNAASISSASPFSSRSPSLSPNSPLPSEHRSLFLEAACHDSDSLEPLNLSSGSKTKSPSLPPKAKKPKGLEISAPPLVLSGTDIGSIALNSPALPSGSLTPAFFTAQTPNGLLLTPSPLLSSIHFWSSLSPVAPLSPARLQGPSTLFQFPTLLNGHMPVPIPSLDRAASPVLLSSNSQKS
# How it was run: as §1
sequence,measurement,setting,value
TCCCAG,binding signal,FLI1,"1.05 fold enrichment (6-mer frequency, TF over GST control)"
same,binding signal,ELK1,"1.09 fold enrichment (6-mer frequency, TF over GST control)"
same,binding signal,GABPA,"1.08 fold enrichment (6-mer frequency, TF over GST control)"
same,binding signal,ERG,"1.07 fold enrichment (6-mer frequency, TF over GST control)"
same,binding signal,ELF1,"1.08 fold enrichment (6-mer frequency, TF over GST control)"
same,binding signal,EHF,"1.1 fold enrichment (6-mer frequency, TF over GST control)"
same,binding signal,SPI1,"1.11 fold enrichment (6-mer frequency, TF over GST control)"
same,binding signal,SPIB,"1.08 fold enrichment (6-mer frequency, TF over GST control)"
same,binding signal,ELK3,"1.11 fold enrichment (6-mer frequency, TF over GST control)"
